The full ranking holds about 9,900 sequences; the median of “r (bound/input frequency ratio)” is about 0.7, and the highest 2% start at about 6.5. The sample as a whole holds a higher share of the highest values than the screen did.
B1: ENSMUSG00000029636.408|Wasf3 (ssRNA)
RNA: GGGAGUUCUACAGUCCGACGAUCGCUUCGAUAUCCGCAUGCUAUAUUUUCUCAUAGUGUAAACUCAGGCAGAUGAAUAGCUGGAGAGUGGGUGGAUGGAUGGGUGAGUAUAUGGGUAGAUAAAUGGAUGAGUGGAUGGGUGGGUUAGGUGGGUAAGUAGCUAGGUGGAUGGGUGGGUGGAUACAUGGAUGAGUGGAUGGGUGGAUUGGUGGGUGAGUGGAUAGGUGAAUGGAUGAUAGGUGGUGGAUGGUUGAGUGGGUGGAUUCAUGAUGGAUGGAUGGAUGGAUGGAUGGAUGGAUGGAUGCUCUUGCGGUCGCACUAGUGUGGAAUUCUCGGGUGUCAAGG
B2: ENSMUSG00000029636.411|Wasf3 (ssRNA)
RNA: GGGAGUUCUACAGUCCGACGAUCGCUUCGAUAUCCGCAUGCUAACUCAGGCAGAUGAAUAGCUGGAGAGUGGGUGGAUGGAUGGGUGAGUAUAUGGGUAGAUAAAUGGAUGAGUGGAUGGGUGGGUUAGGUGGGUAAGUAGCUAGGUGGAUGGGUGGGUGGAUACAUGGAUGAGUGGAUGGGUGGAUUGGUGGGUGAGUGGAUAGGUGAAUGGAUGAUAGGUGGUGGAUGGUUGAGUGGGUGGAUUCAUGAUGGAUGGAUGGAUGGAUGGAUGGAUGGAUGGAUGGAUGAGUGGAUGGAUAAUCUCUUGCGGUCGCACUAGUGUGGAAUUCUCGGGUGUCAAGG
B3: ENSMUSG00000029636.401|Wasf3|14:18 (ssRNA)
RNA: GGGAGUUCUACAGUCCGACGAUCGCUUCGAUAUCCGCAUGCUAUUAUAGUGUUCCAACACAAUUGUAGCUGAGUUUCAGAUACGGUAUUUUCUCAUAGUGUAAACUCAGGCAGAUGAAUAGCUGGAGAGUGGGUGGAUGGAUGGGUGAGUAUAUGGGUAGAUAAAUGGAUGAGUGGAUGGGUGGGUUAGGUGGGUAAGUAGCUAGGUGGAUGGGUGGGUGGAUACAUGGAUGAGUGGAUGGGUGGAUUGGUGGGUGAGUGGAUAGGUGAAUGGAUGAUAGGUGGUGGAUGGUUGAGUGGGUGGCUCUUGCGGUCGCACUAGUGUGGAAUUCUCGGGUGUCAAGG
B4: ENSMUSG00000029636.397|Wasf3 (ssRNA)
RNA: GGGAGUUCUACAGUCCGACGAUCGCUUCGAUAUCCGCAUGCUAGCAAGGUUGUUUUAUAUUAUCCCCUUAUAGUGUUCCAUGUGUAUUGUAGCUGAGUUUCAGAUACGGUAUUUUCUCAUAGUGUAAACUCAGGCAGAUGAAUAGCUGGAGAGUGGGUGGAUGGAUGGGUGAGUAUAUGGGUAGAUAAAUGGAUGAGUGGAUGGGUGGGUUAGGUGGGUAAGUAGCUAGGUGGAUGGGUGGGUGGAUACAUGGAUGAGUGGAUGGGUGGAUUGGUGGGUGAGUGGAUAGGUGAAUGGAUGAUACUCUUGCGGUCGCACUAGUGUGGAAUUCUCGGGUGUCAAGG
B5: ENSMUSG00000029636.407|Wasf3 (ssRNA)
RNA: GGGAGUUCUACAGUCCGACGAUCGCUUCGAUAUCCGCAUGCUAAUACGGUAUUUUCUCAUAGUGUAAACUCAGGCAGAUGAAUAGCUGGAGAGUGGGUGGAUGGAUGGGUGAGUAUAUGGGUAGAUAAAUGGAUGAGUGGAUGGGUGGGUUAGGUGGGUAAGUAGCUAGGUGGAUGGGUGGGUGGAUACAUGGAUGAGUGGAUGGGUGGAUUGGUGGGUGAGUGGAUAGGUGAAUGGAUGAUAGGUGGUGGAUGGUUGAGUGGGUGGAUUCAUGAUGGAUGGAUGGAUGGAUGGAUGGAUGGACUCUUGCGGUCGCACUAGUGUGGAAUUCUCGGGUGUCAAGG
B6: ENSMUSG00000029636.395|Wasf3|50:54 (ssRNA)
RNA: GGGAGUUCUACAGUCCGACGAUCGCUUCGAUAUCCGCAUGCUAAAUCUACAGAUCGCAAGGUUGUUUUAUAUUAUCCCCUUAUAGUGUUCCAACACAAUUGUAGCUGAGUUUCAGAUACGGUAUUUUCUCAUAGUGUAAACUCAGGCAGAUGAAUAGCUGGAGAGUGGGUGGAUGGAUGGGUGAGUAUAUGGGUAGAUAAAUGGAUGAGUGGAUGGGUGGGUUAGGUGGGUAAGUAGCUAGGUGGAUGGGUGGGUGGAUACAUGGAUGAGUGGAUGGGUGGAUUGGUGGGUGAGUGGAUAGGUCUCUUGCGGUCGCACUAGUGUGGAAUUCUCGGGUGUCAAGG
B7: ENSMUSG00000029636.415|Wasf3 (ssRNA)
RNA: GGGAGUUCUACAGUCCGACGAUCGCUUCGAUAUCCGCAUGCUAAGUGGGUGGAUGGAUGGGUGAGUAUAUGGGUAGAUAAAUGGAUGAGUGGAUGGGUGGGUUAGGUGGGUAAGUAGCUAGGUGGAUGGGUGGGUGGAUACAUGGAUGAGUGGAUGGGUGGAUUGGUGGGUGAGUGGAUAGGUGAAUGGAUGAUAGGUGGUGGAUGGUUGAGUGGGUGGAUUCAUGAUGGAUGGAUGGAUGGAUGGAUGGAUGGAUGGAUGGAUGAGUGGAUGGAUAAUAGGUUGAUGGGUGGAUAGGUAGAUCUCUUGCGGUCGCACUAGUGUGGAAUUCUCGGGUGUCAAGG
B8: ENSMUSG00000029636.410|Wasf3 (ssRNA)
RNA: GGGAGUUCUACAGUCCGACGAUCGCUUCGAUAUCCGCAUGCUAGUGUAAACUCAGGCAGAUGAAUAGCUGGAGAGUGGGUGGAUGGAUGGGUGAGUAUAUGGGUAGAUAAAUGGAUGAGUGGAUGGGUGGGUUAGGUGGGUAAGUAGCUAGGUGGAUGGGUGGGUGGAUACAUGGAUGAGUGGAUGGGUGGAUUGGUGGGUGAGUGGAUAGGUGAAUGGAUGAUAGGUGGUGGAUGGUUGAGUGGGUGGAUUCAUGAUGGAUGGAUGGAUGGAUGGAUGGAUGGAUGGAUGGAUGAGUGGAUGCUCUUGCGGUCGCACUAGUGUGGAAUUCUCGGGUGUCAAGG
B9: ENSMUSG00000029636.393|Wasf3|62:66 (ssRNA)
RNA: GGGAGUUCUACAGUCCGACGAUCGCUUCGAUAUCCGCAUGCUAAUGCUUAUACUUAAUCUACAGAUCGCAAGGUUGUUUUAUAUUAUCCCCUUAUAGUGUUCCAACACAAUUGUAGCUGAGUUUCAGAUACGGUAUUUUCUCAUAGUGUAAACUCAGGCAGAUGAAUAGCUGGAGAGUGGGUGGAUGGAUGGGUGAGUAUAUGGGUAGAUAAAUGGAUGAGUGGAUGGGUGGGUUAGGUGGGUAAGUAGCUAGGUGGAUGGGUGGGUGGAUACAUGGAUGAGUGGAUGGGUGGAUUGGUGGGUCUCUUGCGGUCGCACUAGUGUGGAAUUCUCGGGUGUCAAGG
B10: ENSMUSG00000029636.416|Wasf3 (ssRNA)
RNA: GGGAGUUCUACAGUCCGACGAUCGCUUCGAUAUCCGCAUGCUAUGGAUGGAUGGGUGAGUAUAUGGGUAGAUAAAUGGAUGAGUGGAUGGGUGGGUUAGGUGGGUAAGUAGCUAGGUGGAUGGGUGGGUGGAUACAUGGAUGAGUGGAUGGGUGGAUUGGUGGGUGAGUGGAUAGGUGAAUGGAUGAUAGGUGGUGGAUGGUUGAGUGGGUGGAUUCAUGAUGGAUGGAUGGAUGGAUGGAUGGAUGGAUGGAUGGAUGAGUGGAUGGAUAAUAGGUUGAUGGGUGGAUAGGUAGAUGAGUGACUCUUGCGGUCGCACUAGUGUGGAAUUCUCGGGUGUCAAGG
B11: ENSMUSG00000029636.403|Wasf3 (ssRNA)
RNA: GGGAGUUCUACAGUCCGACGAUCGCUUCGAUAUCCGCAUGCUAAUGUGUAUUGUAGCUGAGUUUCAGAUACGGUAUUUUCUCAUAGUGUAAACUCAGGCAGAUGAAUAGCUGGAGAGUGGGUGGAUGGAUGGGUGAGUAUAUGGGUAGAUAAAUGGAUGAGUGGAUGGGUGGGUUAGGUGGGUAAGUAGCUAGGUGGAUGGGUGGGUGGAUACAUGGAUGAGUGGAUGGGUGGAUUGGUGGGUGAGUGGAUAGGUGAAUGGAUGAUAGGUGGUGGAUGGUUGAGUGGGUGGAUUCAUGAUGGACUCUUGCGGUCGCACUAGUGUGGAAUUCUCGGGUGUCAAGG
B12: ENSMUSG00000029636.392|Wasf3|68:72 (ssRNA)
RNA: GGGAGUUCUACAGUCCGACGAUCGCUUCGAUAUCCGCAUGCUACAUUUCAUGCUUAUACUUAAUCUACAGAUCGCAAGGUUGUUUUAUAUUAUCCCCUUAUAGUGUUCCAACACAAUUGUAGCUGAGUUUCAGAUACGGUAUUUUCUCAUAGUGUAAACUCAGGCAGAUGAAUAGCUGGAGAGUGGGUGGAUGGAUGGGUGAGUAUAUGGGUAGAUAAAUGGAUGAGUGGAUGGGUGGGUUAGGUGGGUAAGUAGCUAGGUGGAUGGGUGGGUGGAUACAUGGAUGAGUGGAUGGGUGGAUUGCUCUUGCGGUCGCACUAGUGUGGAAUUCUCGGGUGUCAAGG

Target: TDP-43 (Homo sapiens, UniProt Q13148 1-414)
Sequence (Q13148 whole entry): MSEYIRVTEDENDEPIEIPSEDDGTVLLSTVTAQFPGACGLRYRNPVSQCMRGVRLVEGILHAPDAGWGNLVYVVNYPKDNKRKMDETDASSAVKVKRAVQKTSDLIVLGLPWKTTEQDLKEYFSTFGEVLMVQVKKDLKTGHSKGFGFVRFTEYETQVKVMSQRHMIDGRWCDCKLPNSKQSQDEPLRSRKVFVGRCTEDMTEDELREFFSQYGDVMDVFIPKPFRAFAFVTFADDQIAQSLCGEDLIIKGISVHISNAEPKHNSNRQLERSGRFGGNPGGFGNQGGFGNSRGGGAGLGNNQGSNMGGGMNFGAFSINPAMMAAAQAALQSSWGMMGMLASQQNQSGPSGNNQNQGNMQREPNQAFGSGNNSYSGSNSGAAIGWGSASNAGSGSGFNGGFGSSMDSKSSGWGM
Assay: RNA Bind-n-Seq with designed 260-mer pool; 25 mM Tris-HCl, 150 mM KCl, 3 mM MgCl2, BSA (printed 500 mg/mL), 20 units/mL SUPERase IN; pH not stated; 500 nM RNA pool, 1 h, 4 C; TDP-43 5, 50, 500 nM; high values mean tight binding
Settings: protein: recombinant; tags: SBP (GST cleaved off with PreScission; pGEX-GST-SBP)
In short: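 Binding (R) is the ratio of each oligo's mapped-read-normalized abundance in the bound fraction to its abundance in the input. To obtain it, SBP-tagged recombinant TDP-43 (5, 50 or 500 nM) on streptavidin beads was incubated with 500 nM of an in vitro-transcribed 260-nt 3′ UTR oligo pool for 1 h at 4 °C in 25 mM Tris-HCl, 150 mM KCl, 3 mM MgCl2, BSA and SUPERase IN. The RNA retained after washing was released with biotin, then reverse transcribed, amplified by PCR and sequenced.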

Row | Binder | binding signal
1 | B1 | 20.3 R (bound/input frequency ratio)
2 | B2 | 7.25 R (bound/input frequency ratio)
3 | B3 | 4.07 R (bound/input frequency ratio)
4 | B4 | 4.09 R (bound/input frequency ratio)
5 | B5 | 3.52 R (bound/input frequency ratio)
6 | B6 | 4.72 R (bound/input frequency ratio)
7 | B7 | 2.19 R (bound/input frequency ratio)
8 | B8 | 2.97 R (bound/input frequency ratio)
9 | B9 | 6.94 R (bound/input frequency ratio)
10 | B10 | 6.38 R (bound/input frequency ratio)
11 | B11 | 15.4 R (bound/input frequency ratio)
12 | B12 | 4.14 R (bound/input frequency ratio)

From paper PMC12864922, “TDP-43 directly inhibits mRNA accumulation in neurites through modulation of mRNA stability”
